# According to PubChem BioAssay (NCATS):
# Several values for one entry are separate records, joined by “and”; a condition that tells them apart may be missing. Equal entries are not always repeated. Results filed as inconclusive are left out. Some compounds were tested as several samples or in several runs, with calls that do not always agree. Activity calls are given as the source filed them. Calls follow the shape of the dose curve; as a rule, active = well fitted activation curve with a large enough effect in the signal ratio; inconclusive = small, poorly fitted or top-dose-only effect, or effect the other way, or a change in a side signal; inactive = flat fitted curve, though single readings scatter; the % refers to the signal ratio.
# Test: qHTS assay for small molecule agonists of the antioxidant response element (ARE) signaling pathway (AID 651741)
# Conditions: HepG2 ARE-bla reporter, beta-lactamase FRET ratio, 16 h; series mostly up to 96 µM
# Text: National Center for Advancing Translational Sciences [NCATS]
# NIH Chemical Genomics Center [NCGC]
# U.S. Environmental Protection Agency [EPA]
# National Institutes of Environmental Health Sciences [NIEHS]
# National Toxicology Program [NTP]
# Oxidative stress has been implicated in the pathogenesis of a variety of diseases ranging from cancer to neurodegeneration. The antioxidant response element (ARE) signaling pathway plays an important role in the amelioration of oxidative stress. The CellSensor ARE-bla HepG2 cell line (Invitrogen) can be used for analyzing the Nrf2/antioxidant response signaling pathway. Nrf2 (NF-E2-related factor 2) and Nrf1 are transcription factors that bind to AREs and activate these genes. The CellSensor ARE-bla Hep G2 cell line contains a beta-lactamase reporter gene under control of the Antioxidant Response Element (ARE) stably integrated into HepG2 cells. The activation of the report gene under culture conditions can be detected by fluorescence intensity. This cell line can be used to screen chemicals in a 1536-well plate format and to identify agonists that induce oxidative stress.
# The ARE-bla cells were dispensed at 2,000 cells/5 ul/well in 1536-well black wall/clear bottom plates using a Multidrop dispenser. After the assay plates were incubated at a 37 C/5% CO2 incubator for 5 hours, 23 nL of compounds dissolved in DMSO, positive controls or DMSO only was transferred to the assay plate by a pin tool. The plates were incubated at 37 C for 16 hours. After 1 uL of LiveBLAzer B/G FRET substrate was added using a Flying Reagent Dispenser, the plates were incubated at room temperature for 2 hours, and fluorescence intensity was measured by an Envision plate reader.
# Potency is read from the fitted curve at half-maximal effect.
row,Compound,Potency
1,O=C1C(Cl)=C(Cl)C(=O)c2ccccc21,2.73 µM (active)
2,CC[C@H]1CCCC(O[C@H]2CC[C@H](N(C)C)[C@@H](C)O2)[C@@H](C)C(=O)C2=C[C@@H]3[C@@H](C=C[C@@H]4C[C@@H](O[C@@H]5O[C@@H](C)[C@H](OC)[C@@H](OC)[C@H]5OC)C[C@@H]34)[C@@H]2CC(=O)O1 (stereo not given in full),48.6 µM (active)
3,C=CC(=O)OCC(CC)(COC(=O)C=C)COC(=O)C=C,34.4 µM (active)
4,COc1ccc(/C(=C/C(=O)N2CCOCC2)c2ccc(Cl)cc2)cc1OC,inactive
5,CCC(C)c1cc([N+](=O)[O-])cc([N+](=O)[O-])c1O (stereo not given),2.73 µM (active)
6,CCNc1nc(Cl)nc(NC(C)(C)C)n1,inactive
7,Cc1ccc([N+](=O)[O-])cc1N,33.5 µM (active) and inactive
8,Cc1nn(-c2cc(NS(C)(=O)=O)c(Cl)cc2Cl)c(=O)n1C(F)F,inactive
9,CCOc1ccc(C(C)(C)COCc2cccc(Oc3ccccc3)c2)cc1,inactive
10,CNC(=O)Oc1ccc(N(C)C)c(C)c1,54.5 µM (active)
11,O=P(OCC(Br)CBr)(OCC(Br)CBr)OCC(Br)CBr (stereo not given),15.4 µM (active)
12,CCC[CH2][Sn](=[O])[CH2]CCC,inactive
13,CCCSC(=O)N(CCC)CCC,inactive
14,N#Cc1cc(I)c(O)c(I)c1,30.6 µM (active)
15,CC(C)(C)OOC(C)(C)CCC(C)(C)OOC(C)(C)C,inactive
16,CC1(C(=O)Nc2ccc(O)c(Cl)c2Cl)CCCCC1,30.6 µM (active)
17,CCc1cc(C)cc(CC)c1-c1c(OC(=O)C(C)(C)C)n2n(c1=O)CCOCC2,inactive
18,Nc1cccc(Cl)c1Cl,inactive
19,COP(=O)(OC)Oc1nc(Cl)c(Cl)cc1Cl,48.6 µM (active)
20,CCCCC(C#N)(Cn1cncn1)c1ccc(Cl)cc1 (stereo not given),inactive

row,Compound,Potency
1,FC(F)(F)c1ccc(OCCCOc2c(Cl)cc(OCC=C(Cl)Cl)cc2Cl)nc1,54.5 µM (active)
2,Cc1nn(C)c(Oc2ccccc2)c1/C=N/OCc1ccc(C(=O)OC(C)(C)C)cc1,0.154 µM (active)
3,COS(C)(=O)=O,42.2 µM (active)
4,CC(C)(c1ccccc1)c1cc(-n2nc3ccccc3n2)c(O)c(C(C)(C)c2ccccc2)c1,61.1 µM (active)
5,COc1ccc(C(O)(c2cncnc2)C2CC2)cc1 (stereo not given),inactive
6,CCCC1COC(Cn2cncn2)(c2ccc(Cl)cc2Cl)O1 (stereo not given),54.5 µM (active) and 61.1 µM (active)
7,O=S1OC[C@@H]2[C@H](CO1)[C@@]1(Cl)C(Cl)=C(Cl)[C@]2(Cl)C1(Cl)Cl (stereo not given in full),24.3 µM (active)
8,ClC1=C(Cl)C(Cl)(Cl)C(Cl)=C1Cl,inactive
9,CNP(=O)(OC)Oc1ccc(C(C)(C)C)cc1Cl (stereo not given),61.1 µM (active)
10,CCOP(=S)(OCC)SC(CCl)N1C(=O)c2ccccc2C1=O (stereo not given),27.3 µM (active)
11,ClC1=C(Cl)C2(Cl)C3C(Cl)C(Cl)CC3C1(Cl)C2(Cl)Cl (stereo not given),66.8 µM (active)
12,COc1ccc(-c2ccccc2)cc1NNC(=O)OC(C)C,54.5 µM (active)
13,N#CC(Cl)Cl,26.6 µM (active)
14,CN(C)P(=O)(N(C)C)N(C)C,inactive
15,c1ccc2c(c1)ccc1c3ccccc3ccc21,4.33 µM (active)
16,Nc1nc(N)nc(N)n1,inactive
17,CCC[CH2][Sn]1([CH2]CCC)[O]C(=O)C=CC(=O)[O]1,2.17 µM (active)
18,O=[N+]([O-])C(Br)Br,47.3 µM (active)
19,[O-][N+](=Nc1ccccc1)c1ccccc1,37.6 µM (active)
20,CNC(=O)Oc1cc(C)c(SC)c(C)c1,27.3 µM (active)
